{"source": "PubChem BioAssay (NCATS)", "note": "Where “and” joins values, the source holds several entries; their conditions need not be identical. Equal values may be shown once. Inconclusive results are not listed. A call without a number means that no potency is given here. Calls of active or inactive are those of the source. The call rests on the fitted dose curve; in most records, active means well fitted curve in the direction sought with a large enough effect; inconclusive means small, poorly fitted or top-dose-only effect, or another doubt; inactive means no such curve, though single readings can be large; an effect the other way counts as inactive or inconclusive. Potency means the concentration at half of the fitted maximal effect."}
{"tested_on": "not listed separately", "assay": "qHTS for Inhibitors of the Aldehyde Dehydrogenase Family (ALDH1A2, ALDH1A3, ALDH2, ALDH3A1) (AID 2061307); further: nearly all actives have a fitted effect of over 50% in size; on potency: test system not described further here", "details": "ALDH inhibition qHTS; series mostly up to 50.3 µM"}
{"smiles": "c1cc2c(cc1CNc1ccc(N3CCCCC3)cc1)OCO2", "Potency": "12.7 µM (active)"}
{"smiles": "N#Cc1nc(Nc2cccc([N+](=O)[O-])c2)nc(NC2CCCC2)n1", "Potency": "5.62 µM (active)"}
{"smiles": "Oc1ccc(COc2cccc3ccccc23)c2cccnc12", "Potency": "inactive"}
{"smiles": "CC1(C)CC[C@]2(C(=O)O)CC[C@]3(C)C(=CCC4[C@@]5(C)C[C@@H](O)[C@H](O)[C@@](C)(CO)C5CC[C@]43C)[C@@H]2[C@@H]1O", "note": "(some centres not stated)", "Potency": "inactive"}
{"smiles": "CC(=O)Nc1ccc(NC(=O)c2sc(COc3ccc(F)cc3)nc2C)cc1", "Potency": "inactive"}
{"smiles": "Cc1ccc(OCCCn2c(CCN)nc3ccccc32)cc1", "Potency": "inactive"}
{"smiles": "Cc1ccc(S(=O)(=O)Nc2cc(F)ccc2C(=O)Nc2nc(-c3ccccc3)cs2)cc1", "Potency": "0.224 µM (active)"}
{"smiles": "COc1ccc(C(=O)c2c(C)n(CC(=O)O)c3cc(OC)ccc23)cc1", "Potency": "inactive"}
{"smiles": "O=C(O)c1ccc(O)c2ncc(N3CC(N4CCOCC4)C3)cc12", "Potency": "inactive"}
{"smiles": "Cc1ccc(CNc2ccc(N3CCCCC3)cc2)cc1", "Potency": "11.3 µM (active)"}
{"smiles": "O=C(CCCCc1cn(-c2cc3ccc(O)cc3oc2=O)nn1)NCCOCCOCCOc1ccc(-n2ncc3c2CCCC3NC(=O)c2ccccn2)cc1", "note": "(configuration not stated)", "Potency": "2.82 µM (active)"}
{"smiles": "O=C(Nc1ccc(-c2nnc3n2CCCC3)cc1)Nc1ccccc1Br", "Potency": "8.91 µM (active)"}
{"smiles": "C=C1CN(Cc2ccc(C(=O)Nc3ccccc3N)cc2)C(=O)c2ccccc21", "Potency": "15.8 µM (active)"}
{"smiles": "COc1ccc2nc(-c3ccc(F)cc3)sc2c1", "Potency": "5.38 µM (active)"}
{"smiles": "NC(=O)C1CCN(c2ncc(-c3ccc4c(c3)OC(F)(F)O4)s2)CC1", "Potency": "10.1 µM (active)"}
{"smiles": "O=C(Nc1ccccc1OC(F)(F)F)c1csc(-c2ccc(F)cc2)n1", "Potency": "inactive"}
{"smiles": "CCOC(=O)C1CCN(c2ncc(-c3ccc4c(c3)OCCCO4)s2)CC1", "Potency": "5.65 µM (active)"}
{"smiles": "CCOC(=O)C1CCN(C(=O)C(C)(C)NC(=O)Nc2ccc(N)cc2)CC1", "Potency": "inactive"}
{"smiles": "COc1ccc(C2Nc3ccccc3C(=O)N2Cc2ccccc2)cc1COc1ccc(C#N)cc1", "note": "(configuration not stated)", "Potency": "1.01 µM (active)"}
{"smiles": "Oc1ccc(COC2CCN(Cc3ccccc3)C2)c2cccnc12", "note": "(configuration not stated)", "Potency": "inactive"}
{"smiles": "Cc1ccc2nc3sc(C(=O)NCCCN(C)C)cc3cc2c1", "Potency": "12.1 µM (active)"}
{"smiles": "O=C(NCc1ccccc1)C1CCN(c2nc(-c3ccc(Br)cc3)cs2)CC1", "Potency": "7.08 µM (active)"}
{"smiles": "Cc1ccc(CNc2ccc(N3CCN(C)CC3=O)cc2)cc1", "Potency": "inactive"}
{"smiles": "O=C(O)c1ccc(-c2noc(-c3cccc(F)c3)n2)cc1", "Potency": "1.52 µM (active)"}
{"smiles": "Cc1cccc(NC(=O)C2CC(=O)N(c3ccc(S(=O)(=O)N(C)C)cc3)C2)n1", "note": "(configuration not stated)", "Potency": "inactive"}
{"smiles": "O=C([C@@H](NS(=O)(=O)c1ccc2[nH]c(=O)ccc2c1)c1ccccc1)N(Cc1ccco1)Cc1cccs1", "Potency": "inactive"}
{"smiles": "Cc1ccccc1Nc1nc(C#N)nc(NC2CCCC2)n1", "Potency": "10.1 µM (active)"}
{"smiles": "O=C(CN1CCC(CCc2ccccc2)CC1)Nc1ccccc1", "Potency": "15.8 µM (active)"}
{"smiles": "c1cc2c(cc1CNc1ccc(N3CCOCC3)cc1)OCO2", "Potency": "11.3 µM (active)"}
{"smiles": "NCC(CNc1nc(Nc2cccc(NC(=O)N3CCCC3)c2)ncc1I)C(=O)c1cccs1", "note": "(configuration not stated)", "Potency": "inactive"}
{"smiles": "Cc1ccsc1CN(C)c1ncnc2ccc(-c3ccoc3)cc12", "Potency": "inactive"}
{"smiles": "CC(=O)N1CCC(Nc2ncnc3scc(-c4ccccc4)c23)CC1", "Potency": "6.31 µM (active)"}
{"smiles": "O=C(O)c1ccc(-c2noc(-c3ccccc3F)n2)cc1", "Potency": "3.98 µM (active) and 1.2 µM (active)"}
{"smiles": "CC(=O)Nc1sc2c(c1-c1nc3ccccc3o1)CCN(C(C)C)C2", "Potency": "7.08 µM (active)"}
{"smiles": "Cc1ccc(NC(=O)c2cc(-c3cccs3)on2)cc1C", "Potency": "inactive"}
{"smiles": "COc1ccc(Cl)cc1NC(=O)c1nn(-c2ccc(C)cc2)c(=O)n(C)c1=O", "Potency": "inactive"}
{"smiles": "Cc1cc(NS(=O)(=O)c2ccc(NCCc3ccc(Cl)c(Cl)c3)cc2)no1", "Potency": "2.83 µM (active)"}
{"smiles": "COc1cccc(-c2nc(-c3ccc(C(=O)O)cc3)no2)c1", "Potency": "1.2 µM (active)"}
{"smiles": "COc1cccc(C2c3c(ncn(-c4ccccc4-c4ccccc4)c3=N)Oc3ccc4ccccc4c32)c1", "note": "(configuration not stated)", "Potency": "8.91 µM (active)"}
{"smiles": "Oc1ccccc1C1Nc2cccc3cccc(c23)N1", "Potency": "inactive"}
{"molecular_target": "Aldehyde dehydrogenase, mitochondrial (Homo sapiens) (UniProt P05091)", "assay": "qHTS for Inhibitors of the Aldehyde Dehydrogenase Family (ALDH2) Primary screen (AID 2061308); further: nearly all actives have a fitted effect of over 55% in size", "details": "ALDH2 enzyme inhibition qHTS, 1536-well; series mostly up to 56 µM"}
{"smiles": "c1cc2c(cc1CNc1ccc(N3CCCCC3)cc1)OCO2", "Potency": "inactive"}
{"smiles": "N#Cc1nc(Nc2cccc([N+](=O)[O-])c2)nc(NC2CCCC2)n1", "Potency": "inactive"}
{"smiles": "Oc1ccc(COc2cccc3ccccc23)c2cccnc12", "Potency": "inactive"}
{"smiles": "CC1(C)CC[C@]2(C(=O)O)CC[C@]3(C)C(=CCC4[C@@]5(C)C[C@@H](O)[C@H](O)[C@@](C)(CO)C5CC[C@]43C)[C@@H]2[C@@H]1O", "note": "(some centres not stated)", "Potency": "inactive"}
{"smiles": "Cc1ccc(S(=O)(=O)Nc2cc(F)ccc2C(=O)Nc2nc(-c3ccccc3)cs2)cc1", "Potency": "inactive"}
{"smiles": "O=C(O)c1ccc(O)c2ncc(N3CC(N4CCOCC4)C3)cc12", "Potency": "inactive"}
{"smiles": "Cc1ccc(CNc2ccc(N3CCCCC3)cc2)cc1", "Potency": "inactive"}
{"smiles": "C=C1CN(Cc2ccc(C(=O)Nc3ccccc3N)cc2)C(=O)c2ccccc21", "Potency": "inactive"}
{"smiles": "COc1ccc2nc(-c3ccc(F)cc3)sc2c1", "Potency": "inactive"}
{"smiles": "NC(=O)C1CCN(c2ncc(-c3ccc4c(c3)OC(F)(F)O4)s2)CC1", "Potency": "inactive"}
{"smiles": "CCOC(=O)C1CCN(c2ncc(-c3ccc4c(c3)OCCCO4)s2)CC1", "Potency": "inactive"}
{"smiles": "CCOC(=O)C1CCN(C(=O)C(C)(C)NC(=O)Nc2ccc(N)cc2)CC1", "Potency": "inactive"}
{"smiles": "COc1ccc(C2Nc3ccccc3C(=O)N2Cc2ccccc2)cc1COc1ccc(C#N)cc1", "note": "(configuration not stated)", "Potency": "inactive"}
{"smiles": "Oc1ccc(COC2CCN(Cc3ccccc3)C2)c2cccnc12", "note": "(configuration not stated)", "Potency": "inactive"}
{"smiles": "Cc1ccc2nc3sc(C(=O)NCCCN(C)C)cc3cc2c1", "Potency": "inactive"}
{"smiles": "O=C(NCc1ccccc1)C1CCN(c2nc(-c3ccc(Br)cc3)cs2)CC1", "Potency": "inactive"}
{"smiles": "Cc1ccc(CNc2ccc(N3CCN(C)CC3=O)cc2)cc1", "Potency": "inactive"}
{"smiles": "O=C(O)c1ccc(-c2noc(-c3cccc(F)c3)n2)cc1", "Potency": "inactive"}
{"smiles": "Cc1ccccc1Nc1nc(C#N)nc(NC2CCCC2)n1", "Potency": "inactive"}
{"smiles": "c1cc2c(cc1CNc1ccc(N3CCOCC3)cc1)OCO2", "Potency": "inactive"}
{"smiles": "NCC(CNc1nc(Nc2cccc(NC(=O)N3CCCC3)c2)ncc1I)C(=O)c1cccs1", "note": "(configuration not stated)", "Potency": "20 µM (active)"}
{"smiles": "Cc1ccsc1CN(C)c1ncnc2ccc(-c3ccoc3)cc12", "Potency": "inactive"}
{"smiles": "O=C(O)c1ccc(-c2noc(-c3ccccc3F)n2)cc1", "Potency": "inactive"}
{"smiles": "CC(=O)Nc1sc2c(c1-c1nc3ccccc3o1)CCN(C(C)C)C2", "Potency": "inactive"}
{"smiles": "COc1cccc(-c2nc(-c3ccc(C(=O)O)cc3)no2)c1", "Potency": "inactive"}
{"smiles": "COc1cccc(C2c3c(ncn(-c4ccccc4-c4ccccc4)c3=N)Oc3ccc4ccccc4c32)c1", "note": "(configuration not stated)", "Potency": "inactive"}
{"smiles": "Oc1ccccc1C1Nc2cccc3cccc(c23)N1", "Potency": "inactive"}
